Source: PubChem BioAssay AID504332 (National Center for Advancing Translational Sciences (NCATS), 2011)
Several values for one entry are separate records, joined by “and”; a condition that tells them apart may be missing. Equal values may be shown once. The whole screen tested about 350,000 compounds, of which about 31,000 (8.9%) were called active. Another 15% or so got no clear call; they are omitted. The call rests on the fitted dose curve; in most records, active means well fitted inhibition curve with a large enough effect; inconclusive means small, poorly fitted or top-dose-only effect; inactive means no such curve, though single readings can be large or run the other way. The list comes from a sample in which actives are over-represented; it also holds similar structures and randomly drawn compounds. A call without a number means that no potency is given here. Where a structure was tested more than once in an assay, its records may differ in their call.

Molecular target: Histone-lysine N-methyltransferase EHMT2 (Homo sapiens) (UniProt Q96KQ7)
Experiment: qHTS Assay for Inhibitors of Histone Lysine Methyltransferase G9a; further: nearly all actives have a fitted effect of over 75% in size
Conditions: G9a H3K9 monomethylation, AlphaScreen, 2 h; series mostly up to 59 µM
How it was run: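 G9a (20 nM) preincubated 15 min RT with compounds, then 500 nM biotinylated H3K9 peptide and 20 uM SAM added; 2 h RT reaction. Monomethyl-H3K9 product detected by AlphaScreen with anti-H3K9me1 antibody, streptavidin donor and anti-rabbit IgG acceptor beads.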
Potency means the concentration at half of the fitted maximal effect.

Sequence of Histone-lysine N-methyltransferase EHMT2 (Homo sapiens) (Q96KQ7 913-1193 limits assumed): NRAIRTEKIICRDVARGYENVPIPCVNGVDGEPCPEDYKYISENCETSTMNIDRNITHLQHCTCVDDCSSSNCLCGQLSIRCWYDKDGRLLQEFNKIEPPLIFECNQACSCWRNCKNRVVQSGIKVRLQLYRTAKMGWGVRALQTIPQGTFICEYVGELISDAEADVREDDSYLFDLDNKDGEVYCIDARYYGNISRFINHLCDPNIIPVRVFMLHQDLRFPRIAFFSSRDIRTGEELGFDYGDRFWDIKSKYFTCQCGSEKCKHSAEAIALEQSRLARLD

Row | SMILES | activity, negative = inhibition | Potency
1 | O=C(CSC(=S)N1CCOCC1)c1cc(Br)cc(Br)c1O |  | 79.4 µM (active)
2 | CC1CCN(c2ccc([N+](=O)[O-])cc2C(N)=O)CC1 |  | inactive
3 | COc1ccc(NC(=O)N2CCCn3nc(C)cc32)cc1OC |  | inactive
4 | O=C(NCC(=O)N1CCCC(C(F)(F)F)C1)c1ccccc1F (stereo not drawn) |  | inactive
5 | Cn1c(-c2sccc2OCc2cccc(C(F)(F)F)c2)n[nH]c1=S |  | 4.47 µM (active)
6 | O=C(NCCCN1CCOCC1)c1cc(-c2ccccc2F)no1 |  | inactive
7 | CCC(=O)N1CCN(c2ccccc2NC(=O)COc2cccc(C)c2C)CC1 |  | inactive
8 | CC(C)(C)c1cc(C(=O)NCc2cccnc2)ccn1 | 17.8% [at 0.501 µM] (inactive) | 
9 | O=C(N/N=C/c1ccccc1O)C1CCCC1 |  | inactive
10 | O=C(Nc1ccccc1)N1CCC(C(=O)N2CCN(Cc3ccccc3)CC2)CC1 | 9.4% [at 12.7 µM] (inactive) | 
11 | S=c1[nH]nc(-c2ccco2)n1/N=C/c1ccccc1 |  | 1.58 µM (active)
12 | COc1ccc(C2CC(=O)N(Cc3ccccc3C)c3c2c(C)nn3-c2nc(C)cc(C)n2)c(OC)c1 (stereo not drawn) |  | inactive
13 | O=S(=O)(NCCc1ccncc1)c1ccccc1 |  | inactive
14 | Cc1ccc(NC(=O)Cn2nnc3sc4c(c3c2=O)CCC(C)C4)cc1 (stereo not drawn) |  | inactive
15 | CCOC(=O)c1ccc(NC(=O)CCn2cnnn2)cc1 |  | inactive
16 | CCOc1ccc(N2C(=O)/C(=C/c3ccc(C)o3)N(C)C2=S)cc1 |  | 3.55 µM (active)
17 | COc1cccc2c1cc1c(=O)n(CC(=O)N3CCN(c4ccccc4)CC3)nc(C)n12 |  | inactive
18 | CC(/C=N/NC(=O)c1ccncc1)=C\c1ccco1 |  | inactive
19 | CCCN1CCN(CCCNC(=O)c2cnn(-c3ccc(C)cc3)c2-n2cccc2)CC1 |  | inactive
20 | CCOC(=O)N1CCc2c(sc(NCc3cccc(F)c3)c2C(=O)Nc2ccccc2OCC)C1 |  | 1.41 µM (active)
21 | CCOC(=O)c1c(N)n(-c2cccc(C)c2C)c2nc3ccccc3nc12 |  | inactive
22 | O=C(NCCc1ccc(F)cc1)c1ccc(S(=O)(=O)N2CCCCC2)cc1 |  | inactive
23 | O=C1CC2(CCN(C(=O)COc3ccc(F)cc3)CC2)Oc2ccccc21 |  | inactive
24 | Cc1cccc(-n2cnc(C(=O)NNC(=S)Nc3ccccc3)c2)n1 |  | 28.2 µM (active)

Row | SMILES | activity, negative = inhibition | Potency
25 | COc1ccc(CNC(=O)c2ccc3oc(C(C)C)nc3c2)cc1 | 12% [at 0.501 µM] (inactive) | 
26 | CCCOC(=O)CC1C(=O)NCCN1Cc1ccc(F)cc1 (stereo not drawn) | 10.2% [at 102 µM] (inactive) | 
27 | O=C(COC(=O)c1cccs1)NCc1cccs1 |  | inactive
28 | O=C1C=C(c2cccc(Cl)c2)C[C@@H](c2ccc(F)cc2)C1 | 6.54% [at 0.501 µM] (inactive) | 
29 | CC(=O)c1ccc(NC(=O)c2nc(-c3ccc(C)cc3)n3c2CCCCC3)cc1 |  | inactive
30 | N#CC1(NC(=O)COC(=O)CCN=C2NS(=O)(=O)c3ccccc32)CCCCC1 |  | 79.4 µM (active)
31 | C=CCN1C(=O)C(Cc2cccc(Cl)c2)S/C1=N/N=C/c1ccco1 (stereo not drawn) |  | 10 µM (active)
32 | COc1ccc(C(=O)NC(=S)NNC(=O)c2c(-c3ccccc3)noc2C)cc1 |  | 5.62 µM (active)
33 | COc1ccc(OC)c(-n2nnc(-c3nc(-c4cc(OC)c(OC)c(OC)c4)no3)c2C)c1 |  | inactive
34 | CCOC(=O)C1=C(c2ccc(OC)cc2)C(=O)c2ccccc2C1=O |  | 31.6 µM (active)
35 | Cc1ccc2sc(N(Cc3cccnc3)C(=O)C3COc4ccccc4O3)nc2c1C (stereo not drawn) |  | inactive
36 | O=C(NCCN1C(=O)C2C3C=CC(C3)C2C1=O)Nc1ccccn1 (stereo not drawn) |  | inactive
37 | O=C(CC(n1cncn1)C(Cl)(Cl)Cl)c1ccc([N+](=O)[O-])cc1 (stereo not drawn) |  | 10 µM (active)
38 | Clc1cccc(-n2ncc3c(NCCc4ccccc4)ncnc32)c1 |  | inactive
39 | O=C(CN1CCC(O)(c2ccccc2)CC1)Nc1ccc2c(c1)OCCO2 |  | inactive
40 | O=C1c2cccc3cccc(c23)C(=O)N1CCCCCc1n[nH]c(=S)o1 |  | 2.51 µM (active)
41 | Cc1ccc(S(=O)(=O)NCCSc2ccccc2)cc1[N+](=O)[O-] |  | inactive
42 | O=C(N[C@@H](Cc1ccccc1)C(=O)OCc1ccccc1)c1nc[nH]c1C(=O)N[C@@H](Cc1ccccc1)C(=O)OCc1ccccc1 |  | inactive
43 | CCOc1cc(C(=O)OCC(=O)Nc2cccc(C)c2)ccc1OCC(=O)N1CCOCC1 |  | inactive
44 | COc1ccc(NC(=O)c2cc(-c3ccc(C)cc3)on2)cc1 | -5.29% [at 0.501 µM] (inactive) | 
45 | CCCNC(=O)CCn1cc(-c2ccc(OC)cc2)nc1CCN | -5.65% [at 2.33 µM] (inactive) | 
46 | COC(=O)CN1C(=O)C(C)(C)Oc2ccc(C(=O)Nc3cccc(OC)c3)cc21 | 15.9% [at 102 µM] (inactive) | 
47 | Cc1cc(C)nc(NC(=O)c2cccc([N+](=O)[O-])c2)c1 | 0.861% [at 102 µM] (inactive) | 
48 | COc1ccc(S(=O)(=O)N2CCOCC2)cc1NC(=O)COc1ccccc1 |  | 12.6 µM (active)

Row | SMILES | activity, negative = inhibition | Potency
49 | O=C(Nc1ccc(OC(F)(F)F)cc1)C1CCCN(S(=O)(=O)c2ccc(Br)s2)C1 (stereo not drawn) |  | inactive
50 | Cc1ccc(NC(=O)c2ccccn2)cc1S(=O)(=O)N1CCOCC1 |  | inactive
51 | Brc1ccc(-c2nnc(-c3ccccc3)o2)o1 |  | inactive
52 | COc1cc(C(=O)NCC(c2ccco2)N2CCCC2)ccc1OCc1ccccc1 (stereo not drawn) |  | inactive
53 | Cc1cc(CN(C)C(=O)c2cc(COc3ccc(C)c(C)c3)on2)n[nH]1 |  | inactive
54 | O=C1c2ccccc2-c2ncnc3c(N4CCOCC4)cc(N4CCOCC4)c1c23 |  | 50.1 µM (active)
55 | CCN(CC)c1ccc(NC(=O)CN2C(=O)NC3(CCc4ccccc43)C2=O)cc1 (stereo not drawn) | 79.1% [at 12.7 µM] (inactive) | 
56 | O=C(Nc1nnc(C2CC2)s1)c1cc(Cl)sc1Cl |  | inactive
57 | Cc1ccc(C(=O)COC(=O)C(Cc2c[nH]c3ccccc23)NC(=O)c2ccc(Br)cc2)cc1 (stereo not drawn) |  | inactive
58 | Oc1ccc(N=Cc2sc3ccccc3c2Cl)cc1 |  | 10 µM (active)
59 | O=C(NC1CCCCC1)N1CCc2[nH]c3ccccc3c2C1 |  | inactive
60 | COc1ccccc1N1CCN(C(=O)c2ccc(NC3=NC4CS(=O)(=O)CC4S3)cc2)CC1 (stereo not drawn) |  | inactive
61 | Cc1cccc(N2C(=O)c3ccc(C(=O)Nc4cccc(C(=O)O)c4)cc3C2=O)c1 |  | inactive
62 | Cc1ccc(NC(=O)c2ccc(CN3CC(=O)N4CCCCC4C3=O)cc2)c(Cl)c1 (stereo not drawn) |  | inactive
63 | O=C(Nc1ccccc1-c1ccccc1)c1ccccc1[N+](=O)[O-] |  | inactive
64 | Cc1ccc(CN2CCCn3nc(C(=O)NCc4ccccc4Cl)cc3C2=O)cc1 |  | inactive
65 | COc1cc(Cl)ccc1Nc1ncc(C(=O)N2CCN(c3ccccc3OC)CC2)c2ccccc12 |  | inactive
66 | O=C(NCc1ccccc1)C1CCN(S(=O)(=O)c2ccc3[nH]c(=O)ccc3c2)CC1 |  | inactive
67 | C[N+](C)(CCCCCC[N+](C)(C)CCCN1C(=O)c2cccc3cccc(c23)C1=O)CCCN1C(=O)c2cccc3cccc(c23)C1=O |  | inactive and 22.4 µM (active)
68 | CS(=O)(=O)c1ccc2nc(NC(=O)CN3CCCCCC3)sc2c1 |  | 17.8 µM (active)
69 | c1n[nH]c(NCc2ccc3c(c2)OCO3)n1 |  | inactive
70 | CCOC(=O)c1ccc(NC(=O)CC2C(=O)N(c3cccc(OC)c3)C(=O)N2C2CCCCC2)cc1 (stereo not drawn) |  | inactive
71 | COc1ccc(S(=O)(=O)n2cnc3ccccc32)c(C)c1 | 9.88% [at 102 µM] (inactive) | 
72 | Cc1cccc(NC(=O)CSc2nc3c([nH]c4ccccc43)c(=O)n2-c2cc(C)cc(C)c2)c1 |  | inactive

Row | SMILES | activity, negative = inhibition | Potency
73 | C/C(=N\NC(=O)c1ccoc1C)c1ccccc1O | 11.6% [at 102 µM] (inactive) | 
74 | CN(CC(=O)Nc1cccc(F)c1)C(=O)C1CSC2(C)CCC(=O)N12 (stereo not drawn) |  | inactive
75 | CCC(C)CCN1CCN=C1N(C)C (stereo not drawn) | 2.04% [at 2.33 µM] (inactive) | 
76 | Cn1c(=O)nc2n(-c3ccc(Br)cc3)c3cccc(Cl)c3cc-2c1=O |  | inactive
77 | Cc1ccc(C(=O)Nc2ccc(OCc3cc(=O)n4c(C)csc4n3)cc2)cc1 |  | inactive
78 | COc1ccc2ncc3c(-c4ccc(C)c(C)c4)nn(CC(=O)NC4CCCC4)c3c2c1 |  | inactive
79 | CCOc1cccc(CC(=O)N2CCc3c([nH]c4ccccc34)C2c2ccc(F)cc2)c1OCC (stereo not drawn) |  | inactive
80 | O=C(CCc1ccccc1)NCCc1cccs1 |  | inactive
81 | O=C1C=C(c2ccnc3cc(Cl)ccc23)C[C@@H](c2ccc3c(c2)OCO3)C1 | -18.7% [at 0.501 µM] (inactive) | 
82 | Cc1ccc(S(=O)(=O)N2CCN(C(=O)Cc3sc(C)nc3-c3ccc(F)cc3)CC2)c(C)c1 |  | inactive
83 | NS(=O)(=O)c1ccc(CNC(=O)c2cccc(S(=O)(=O)N3CCc4ccccc43)c2)cc1 | 15.2% [at 2.33 µM] (inactive) | 
84 | CC1CCc2sc(C(=O)NCC(c3ccco3)N3CCCCC3)cc2C1 (stereo not drawn) |  | inactive
85 | Cc1sc2ncn(CC(=O)N3CCN(c4ccc(F)cc4)CC3)c(=O)c2c1S(=O)(=O)N1CCN(c2ncccn2)CC1 |  | inactive
86 | CCc1noc(C)c1C(=O)Nc1nc(-c2ccccc2)cs1 | -39.9% [at 102 µM] (inactive) | 
87 | O=C(CCNS(=O)(=O)c1ccccc1)NCCSc1ccc(Br)cc1 |  | inactive
88 | c1csc(-c2cn3c(n2)SCC3)c1 |  | 17.8 µM (active)
89 | CCSc1nc(C)c(CCOc2cccc(C)c2)c(=O)[nH]1 |  | inactive
90 | CCCCn1c(SCC(=O)NCCc2ccc(OC)c(OC)c2)nc2c1c(=O)n(C)c(=O)n2C |  | inactive
91 | Cc1cn(C)c(CC(=O)NCc2ccccc2)c1C(=O)O |  | inactive
92 | COC(=O)c1ccc(CSc2ccc3nnc(-c4ccccc4)n3n2)o1 |  | inactive
93 | COc1ccc2oc(C(=O)OCC(=O)N(CC(C)C)c3c(N)n(Cc4ccccc4)c(=O)[nH]c3=O)c(C)c2c1 |  | 39.8 µM (active)
